Source: ChEMBL document CHEMBL3988442, “University of Dundee, Small-Polar-MMV Screening Library” (2021)
In all, about 48,000 compounds went through this assay and about 13,000 (27%) showed an effect of 50% or more. The list shows a part of the results.

Test system: Wolbachia pipientis
Assay: Anti-Wolbachia Cell-Based Screen
Format: functional
Set-up: scale not given: in the data most compounds retested in dose-response had high values
Settings: 5 µM

Compound	Percent Effect [%]
CCCNc1ccc(C(=O)NCCc2cccc(Cl)c2)cn1	116.4
N#Cc1ccc(C(=O)NS(=O)(=O)c2ccc(F)c(F)c2)cc1	6.651
Cc1c(C(=O)N2CCSCC2)sc2nc(C(F)(F)F)ccc12	-6
Cn1cnnc1C1CCN(C(=O)CCCOc2ccccc2F)CC1	-1.592
COc1cc(CN2CCCC(Nc3cccc(F)c3)C2)cc(OC)c1O (configuration not stated)	11.19
Cn1cc(S(=O)(=O)N2CCCC(Cn3cncn3)C2)cn1 (configuration not stated)	7.015
CCn1ncc2c1CCCC2NCc1ccc(OC)c(C)c1 (configuration not stated)	-3.93
CC(c1cccc(S(N)(=O)=O)c1)N(C)CCOC(C)(C)C (configuration not stated)	105.4
Cc1cc2n(n1)CC(CNCCc1cnn(C)c1)CN2 (configuration not stated)	-15.02
CCn1cc(-c2cc(C(F)F)n3nc(CCC(=O)O)nc3n2)cn1	98.47
COCCn1c(=O)n(Cc2ccccc2C)c2cc(C(=O)O)ccc21	-8.391
COc1ccccc1CNc1ncc(-c2cc(C)no2)c(C(C)C)n1	92
CC1c2cc(F)ccc2CCN1C(=O)c1[nH]c(=O)[nH]c(=O)c1N (configuration not stated)	103.3
CC[C@H]1N(Cc2ccco2)CCC[C@]12CCC(=O)N2C	102.2
O=C(NC1CCS(=O)(=O)C1)c1ccc(SCc2cscn2)cc1 (configuration not stated)	-5.861
CN(CC(N)=O)Cc1cc(Cl)cc2cccnc12	-12.39
COc1ccc2c(CN3CCCN(Cc4ccncc4)CC3)n[nH]c2c1	-3.33
Cc1cnc(CN2CCOC(CNc3cccnn3)C2)cn1 (configuration not stated)	0.4879
COc1ccc(C2CCN(C(=O)c3ncccc3OC(C)C)C2)cc1 (configuration not stated)	4.794
CC(C)CNC(=O)c1cc2c(s1)CCN2Cc1cccnc1	-6.846
Cc1nc2n(n1)CC(NCc1cc(Cl)c3c(c1)OCCO3)CC2 (configuration not stated)	95.39
CC(=O)N1[C@H](Cn2cncn2)C[C@@H]2CN(C(=O)NC3CC3)CC[C@@H]21	-0.06843
Cc1cc(CCC(=O)N2CCCC2)nc(C2CCCN2)n1 (configuration not stated)	120.7
CCOCC1CN(Cc2cnn(C)c2)Cc2nn(C)cc21.O=C(O)C(F)(F)F (configuration not stated)	-12.04
CSCCC(NC(N)=O)C(=O)NCc1cnn(-c2ccccc2)c1 (configuration not stated)	-24.8
CO[C@H]1C[C@@H]2CN(C(=O)c3n[nH]c4c3CCCC4)C[C@@H]2C1	95.28

Compound	Percent Effect [%]
CC(=O)N1CCC(NC(=O)Cc2csc(C(C)(C)C)n2)CC1	-8.702
Cc1ccc2nc(C(=O)N3CC(c4cccnc4)C3)cn2c1	95.05
CN(C)C(=O)NCc1cc2n(n1)CCN(C[C@H]1[C@@H]3CNC[C@@H]31)C2	-18.92
CC1(C)CNC(=O)c2nc(C3CCCN(S(C)(=O)=O)C3)[nH]c2C1 (configuration not stated)	-1.918
CN(CCc1ccccn1)[C@@H]1CCN(c2cc(C(N)=O)ccn2)C[C@H]1O	-0.6803
Cc1cccnc1CC(C)N(C)C(=O)c1ccoc1C (configuration not stated)	-11.81
Cc1ccoc1C(=O)N1CCC(n2cc(CO)nn2)CC1	-7.426
Cc1nc2c(c(N[C@H](C(N)=O)C(C)C)n1)Cc1ccccc1OC2	105
CC(C)(C)OC(=O)NCC1CCN(C(=O)c2ccccc2O)C1 (configuration not stated)	-1.633
COC(=O)C1CCCCN1C(=O)c1ccccc1F (configuration not stated)	1.901
O=C(CCCn1cncn1)N1CCC2(CCCN(CC3CC3)C2=O)C1 (configuration not stated)	15.06
O=C1CCC2(CCN(Cc3cc(F)ccc3Cl)CC2)CN1C1CCCC1	-0.02537
CCn1ncc(Cn2cc(Cl)c(N)n2)c1C	0.6319
O=C(CC1CCCCC1)NC1CCCCNC1=O (configuration not stated)	129.3
CC(C)c1noc(C(C)N2CCN(Cc3noc(C4CC4)n3)CC2)n1 (configuration not stated)	18.72
Cc1ccc(CN2CC[C@@H]3CN(S(C)(=O)=O)CCO[C@@H]3C2)o1	-7.086
CN1CCN(C(=O)[C@@H]2CN(C)C[C@]23COc2ccc(F)cc2C3=O)CC1	67.23
O=C(NC1CCN(C2CC2)CC1)NC1CCOc2ccc(Br)cc21 (configuration not stated)	24.64
COc1cc(OC)cc(-c2cccc3c2OC(CN)C3)c1 (configuration not stated)	2.272
CN(C)CC1(O)CCN(C(=O)Cc2ccc(Cl)c(Cl)c2)C1 (configuration not stated)	-5.552
Cc1cc(OCC(=O)NS(=O)(=O)c2c(C)noc2C)ccc1Cl	-5.411
COc1ccc2c(c1)c(-c1nc(N(C)C)ncc1CN)cn2C	69.63
CCn1ccnc1CN1CCCN(C(=O)c2cncnc2C)CC1	-6.711
c1ccc(-c2nc3c(c(NCCn4ccnn4)n2)CCNCC3)nc1	-1.189
CC(Cc1ccsc1)NC(=O)c1cc(N2CCNC2=O)ccc1F (configuration not stated)	-0.338
O=C(COc1ccc2c(c1)CCCC2=O)NCc1ccco1	5.581

Compound	Percent Effect [%]
Cc1cnn(CC2CCCN2C(=O)c2cccc(S(C)(=O)=O)c2)c1 (configuration not stated)	115.2
O=C(c1ccoc1)N1CCCN(CC2CCOc3ccccc3C2)CC1 (configuration not stated)	-7.228
Cc1cnc(N2CC[C@@]3(O)CCCC[C@H]3C2)nc1-c1ccnn1C	-8.985
CC(C(=O)N1CCN(C(=O)c2ccc(F)cc2)CC1)n1ccnc1 (configuration not stated)	-9.233
COCCO[C@H]1CCN(Cc2ccoc2)[C@H]1Cc1cccnc1	85.57
NS(=O)(=O)CCNC(=O)C1(c2ccc(Br)cc2)CC1	-1.628
CCOC(=O)CCNC(=O)N1CCCC(CNC(=O)c2cccs2)C1 (configuration not stated)	-0.8406
O=C(NCCc1cccnc1)c1nc2c(s1)CCCN2C(=O)C1CC1.O=C(O)C(F)(F)F	99.18
CCc1nc(C2CCCN(C(=O)c3cn(C)nc3C)C2)no1 (configuration not stated)	-1.661
CCN(C)C1COC2(CCN(C(=O)c3ccc4[nH]ccc4c3)CC2)C1 (configuration not stated)	-14.16
CCCOc1cccc(CNC(=O)CN2CCN(C)CC2C)c1 (configuration not stated)	-6.684
Cc1ccnc2c1NC(=O)CN2C(=O)CCc1cccs1	21.37
Cc1cc(N2CCCC(c3nccnc3N(C)C)C2)ncn1 (configuration not stated)	90.88
Cc1nc(C)n(C2CCCN(C(=O)COCc3ccccc3)C2)n1 (configuration not stated)	-1.544
OCCN1CCC(c2csc(Nc3cnccn3)n2)CC1	83.21
Cc1csc(C2CCCCN2C(=O)c2cnn3ccc(C)nc23)n1 (configuration not stated)	2.073
O=C(CC1CC1)N1CCO[C@H]2[C@H](OCCCn3cccn3)CC[C@@H]21.O=C(O)C(F)(F)F	104.8
CC(C)CNC(=O)c1ccc2c(=O)n(-c3ccccc3)cnc2c1	11.47
COc1ccccc1NCC(=O)Nc1cnn(Cc2ccccn2)c1	-4.871
Cc1ccsc1C(=O)Nc1cnn(CC(=O)NC2CCCC2)c1	2.464
CCOCC(=O)N1CCc2c(ncnc2N2CCOCC2)C1	-19.06
NC(=O)CCn1ccc(NC(=O)c2ccc(OCC3CC3)cc2)n1	-25.96
Cc1ccc(CNc2ccc(N3CCC(CO)CC3)cn2)o1	-69.41
NC(=O)c1cc(C2CCCN(Cc3ccc4c(c3)OCCO4)C2)n[nH]1 (configuration not stated)	95.83
COCCN1CCC(NCc2cccc(C)c2)C1 (configuration not stated)	89.68
Cc1noc(-c2ccc(N3CCCC(C(=O)O)C3)nc2)n1 (configuration not stated)	-4.979

Compound	Percent Effect [%]
CCc1ccc(C(=O)N(CC)Cc2ccoc2)cc1S(C)(=O)=O	18.17
CN(c1cccnc1N1CCCC1)S(=O)(=O)c1cccs1	3.267
COCC1(NC(=O)C(c2ccc(F)cc2)N(C)C)CCCC1 (configuration not stated)	-2.374
CC(C)OCCSc1nnnn1C1CCOCC1	-9.456
Cc1nc(CN2CCCN(CCOc3cccc(C#N)c3)CC2)no1	11.38
Cc1ccsc1C(=O)N1Cc2ncn(C)c2C(COCC2CC2)C1.O=C(O)C(F)(F)F (configuration not stated)	46.58
CS(=O)(=O)N1CCc2sc(C(=O)NCc3ccncc3)cc21	102.3
CCc1nc(C2CCCN(c3ncc(Br)cn3)C2)no1 (configuration not stated)	-4.032
Cc1nnc(SCCC(=O)N(C)Cc2ccc(F)cc2F)[nH]1	2.141
O=C(NCC1CC1)[C@H]1CC[C@@H]2[C@@H](CCN2Cc2nccs2)O1	114.7
CC(C)Cc1cc(C(=O)N2CCCC(n3cncn3)C2)[nH]n1 (configuration not stated)	6
c1nc(N2CCCC(Cn3cncn3)C2)c2sccc2n1 (configuration not stated)	164.6
Cc1nonc1N1CCN(Cc2nc(CC3CC3)no2)CC1	-9.131
CN1CC(C(=O)NCCc2ccc3c(c2)OCO3)CC1=O (configuration not stated)	94.15
CN(CCC(F)(F)F)C(=O)[C@H]1CSCN1C(=O)OC(C)(C)C	-7.919
O=C(c1cnccn1)N1CCC(Oc2ncccc2Cl)CC1	33.47
Cn1cccc(NC(=O)NCCc2cccc(O)c2)c1=O	2.871
Cl.Cl.c1ccc2c(c1)C(NC1CCCC1)CC21CCNCC1 (configuration not stated)	102.9
CC(C)C(=O)N1CCC(NCc2c(C(C)C)nn(C)c2N(C)C)CC1	-18.23
O=C(NCCNc1ncccn1)N1CCN(Cc2cccnc2)CC1	-0.1396
CNC(=O)C1CCCCN1C(=O)Cc1csc(-c2ccc(C)o2)n1 (configuration not stated)	7.331
CNC(=O)C(C)CN(C)C(=O)Nc1ccc(Cl)cc1-n1cccc1 (configuration not stated)	0.2413
CC(C)CC(CCO)CNC(=O)N1CC(C)(C)C1(C)C (configuration not stated)	-21.83
Cc1ncsc1C(=O)N1CCCN(Cc2cscn2)CC1	-2.478
